Measured values taken from PubChem BioAssay AID890 (National Center for Advancing Translational Sciences (NCATS), 2007).
Calls of active or inactive are those of the source. Entries that show only a call come without a potency. Calls follow the shape of the dose curve; as a rule, active = well fitted activation curve with a large enough effect; inactive = flat fitted curve, though single readings scatter.

Experiment: Confirmation Concentration-Response Assay for Epigenetic Modulators
Conditions: murine C127i cells, silenced GFP reporter derepression, imaging; series mostly up to 46 µM
In short: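 Read-out is the number of GFP-positive cells, counted by laser-scanning cytometry as 20 to 120 um fluorescent objects following washing. Compounds were incubated 30 hours at 37 C with c127i murine cells harbouring a silenced CMV-GFP locus.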
With Cc1cc(C)n(-c2nc(NC(C)(C)C)nc(NC(C)(C)C)n2)n1 the Potency was “inactive”.
With Oc1c(C(Nc2ccccn2)c2ccco2)cc(Cl)c2cccnc12 (centres undefined) the Potency was “inactive”.
In the case of CC(C)C(=O)NC(/C=C/c1ccccc1)c1cc([N+](=O)[O-])c2cccnc2c1O (centres undefined), the Potency is reported as “inactive”.
For O=C(Cc1ccccc1)NC(c1ccco1)c1ccc2cccnc2c1O (centres undefined), the Potency was 16.2 µM (active).
